From paper PMC5540273 (PLoS ONE, 2017)

How the values were obtained:
Details in all cases: concentration: 1 μM, replicates: in singlicate; n = 1
[1] = test system: T1, HASPIN
T1 construct: gene GSG2

[2] = test system: HCK
[3] = test system: HIPK1
[4] = test system: HIPK2
[5] = test system: HIPK3
[6] = test system: HIPK4
[7] = test system: HPK1
[8] = test system: HUNK
[9] = test system: ICK
[10] = test system: IGF1R
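Also: KINOMEscan kinase panel screen.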

| Compound | %Inh [1] | %Inh [2] | %Inh [3] | %Inh [4] | %Inh [5] | %Inh [6] | %Inh [7] | %Inh [8] | %Inh [9] | %Inh [10] |
| --- | --- | --- | --- | --- | --- | --- | --- | --- | --- | --- |
| O=C(Nc1n[nH]c2cc(-c3cccs3)ccc12)C1CC1 [SB-731284] | 0% | 0% | 37% | 4% | 63% | 6% | 0% | 0% | 78% | 0% |
| Cl.O=C(Nc1ccc(Oc2ccc3[nH]c(NC(=O)c4ccco4)nc3c2)cc1)Nc1cc(C(F)(F)F)ccc1F [GW683134] | 0% | 58% | 0% | 0% | 11% | 88% | 40% | 0% | 0% | 17% |
| COc1cc(Nc2ccnc3cc(-c4ccncc4)ccc23)cc(OC)c1OC.Cl [GW494610] | 40% | 83% | 0% | 0% | 13% | 0% | 0% | 52% | 0% | 0% |
| Cn1cc(-c2ccc3c(c2)CCN3C(=O)Cc2cc(F)cc(F)c2F)c2c(N)ncnc21 [GSK2634140] | 32% | 0% | 0% | 0% | 15% | 0% | 57% | 12% | 0% | 21% |
| Nc1ncc(-c2ccc3nccc(-c4ccncc4)c3c2)cc1S(=O)(=O)N1CCCCC1 [GSK1693850] | 80% | 0% | 42% | 0% | 20% | 57% | 50% | 82% | 16% | 10% |
| CC(=O)Nc1cn2nc(Oc3cccc(NC(=O)c4cccc(C(F)(F)F)c4)c3)ccc2n1 | 0% | 98.2% | 35% | 0% | 0% | 19% | 59% | 43% | 0% | 8% |
| COc1cccc(-c2nc(-c3ccccc3)[nH]c2-c2ccncc2)c1 [SB-610250] | 66% | 0% | 0% | 0% | 15% | 7% | 43% | 31% | 3% | 16% |
| Cl.Cl.NC(CNC(=O)c1cc(Br)c(-c2ccnc3[nH]ccc23)s1)c1ccccc1 (stereo not drawn) [GSK1322949] | 92.6% | 0% | 65% | 68% | 73% | 97.3% | 69% | 0% | 0% | 0% |
| Nc1ncc(-c2cn[nH]c2)c2scc(-c3ccc4c(c3)CCN4C(=O)Cc3ccccc3)c12 [GSK2593067] | 0% | 92.6% | 0% | 1% | 4% | 0% | 94% | 0% | 0% | 4% |
